Out of some 5,500 compounds screened, about 2,000 (36%) were called active. Inconclusive results (about 18%) are left out. Rule as the data show it: active = normalized growth mostly below about 0.91 (no sharp cut-off); inconclusive = no clear call, values can overlap the other calls; inactive = mostly above about 0.92. This is one part of the list.
Test: chemical genetic growth profiling, strain panel (AID 1159580);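 also: tested at 20 µM; growth read once vehicle control cultures reached saturation at 30 °C; 1 = growth at the plate median or of vehicle wells; lower values mean less growth of the strain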
Settings: growth OD
[1] = S. cerevisiae deletion strains, locus YAL013W, strain DEP1, hits give low values
[2] = S. cerevisiae deletion strains, locus YBR229C, strain ROT2, hits give low values
[3] = S. cerevisiae deletion strains, locus YCL061C, strain MRC1, hits give low values
[4] = S. cerevisiae deletion strains, locus YDL101C, strain DUN1, hits give low values
[5] = S. cerevisiae deletion strains, locus YDR150W, strain NUM1, hits give low values
[6] = S. cerevisiae deletion strains, locus YEL061C, strain CIN8, hits give low values
[7] = S. cerevisiae deletion strains, locus YGR078C, strain PAC10, hits give low values
[8] = S. cerevisiae deletion strains, locus YHR030C, strain SLT2, hits give low values
[9] = S. cerevisiae deletion strains, locus YHR087W, strain rtc3, hits give low values
[10] = S. cerevisiae deletion strains, locus YJR043C, strain POL32, hits give low values
[11] = S. cerevisiae deletion strains, locus YJR075W, strain HOC1, hits give low values
[12] = S. cerevisiae deletion strains, locus YLR039C, strain RIC1, hits give low values
[13] = S. cerevisiae deletion strains, locus YLR058C, strain SHM2 (second series), hits give low values
[14] = S. cerevisiae deletion strains, locus YLR085C, strain ARP6, hits give low values
[15] = S. cerevisiae deletion strains, locus YLR262C, strain YPT6, hits give low values
[16] = S. cerevisiae deletion strains, locus YML094W, strain GIM5, hits give low values
[17] = S. cerevisiae deletion strains, locus YMR219W, strain ESC1, hits give low values
[18] = S. cerevisiae deletion strains, locus YMR263W, strain SAP30, hits give low values
[19] = S. cerevisiae deletion strains, locus YNL153C, strain GIM3, hits give low values
[20] = S. cerevisiae deletion strains, locus YNL298W, strain CLA4 (second series), hits give low values
[21] = S. cerevisiae deletion strains, locus YNL322C, strain KRE1, hits give low values
[22] = S. cerevisiae deletion strains, locus YNR030W, strain Alg12, hits give low values
[23] = S. cerevisiae deletion strains, locus YPL055C, strain LGE1, hits give low values
[24] = S. cerevisiae deletion strains, locus YPL241C, strain CIN2, hits give low values
[25] = S. cerevisiae deletion strains, locus YPR135W, strain CTF4, hits give low values
[26] = S. cerevisiae strains, strain wild type, hits give low values

Measured: normalized growth

Cc1cc(S(=O)(=O)NC(Cc2ccc([N+](=O)[O-])cc2)C(=O)O)c(Cl)cc1Cl (stereo not given)
inactive: [1] 1.01 | [2] 0.996 | [3] 1 | [4] 0.997 | [5] 0.927 | [6] 1.01 | [7] 1 | S. cerevisiae deletion strains, locus YGR229C, strain SMI1, hits give low values 1.01 | [8] 1.07 | [9] 1 | [10] 0.998 | [11] 1 | [12] 1.01 | [13] 1 | [14] 1.02 | [15] 1 | [16] 1.02 | [17] 0.995 | [18] 1 | S. cerevisiae deletion strains, locus YNL128W, strain TEP1, hits give low values 1 | [19] 0.995 | [20] 1.01 | [21] 1 | [22] 1.01 | [23] 1.04 | [24] 1.02 | [25] 0.988 | [26] 1.01

O=[N+]([O-])c1ccc(NCCCCCO)nc1
inactive: [1] 0.988 | [2] 0.98 | [3] 0.977 | [4] 0.966 | S. cerevisiae deletion strains, locus YDL134C, strain PPH21, hits give low values 0.998 | [5] 0.975 | [6] 1.03 | [7] 0.987 | [8] 0.974 | [9] 1.05 | S. cerevisiae deletion strains, locus YJL187C, strain SWE1, hits give low values 1 | [10] 0.981 | [11] 1.02 | S. cerevisiae deletion strains, locus YKL190W, strain CNB1, hits give low values 1.01 | [12] 0.936 | [13] 0.993 | [14] 0.993 | [15] 1.01 | [16] 1.04 | [17] 1.01 | [18] 0.999 | S. cerevisiae deletion strains, locus YMR307W, strain GAS1, hits give low values 1.07 | [19] 0.986 | [20] 0.967 | [21] 0.992 | [22] 0.99 | S. cerevisiae deletion strains, locus YOL006C, strain TOP1, hits give low values 0.955 | [23] 1.04 | [24] 0.974 | [25] 0.958 | [26] 0.996

O=[N+]([O-])c1ccc(NCc2ccc(Cl)c(Cl)c2)nc1
active: [8] 0.733 | S. cerevisiae deletion strains, locus YLR113W, strain HOG1, hits give low values 0.657 | S. cerevisiae deletion strains, locus YPL256C, strain CLN2, hits give low values 0.763
inactive: S. cerevisiae deletion strains, locus YAR019C, strain CDC15, hits give low values 0.931 | S. cerevisiae deletion strains, locus YBL105C, strain PKC1, hits give low values 0.936 | S. cerevisiae deletion strains, locus YBR135W, strain CKS1, hits give low values 0.936 | S. cerevisiae deletion strains, locus YBR136W, strain MEC1, hits give low values 0.944 | S. cerevisiae deletion strains, locus YBR160W, strain CDC28, hits give low values 0.941 | S. cerevisiae deletion strains, locus YDL017W, strain CDC7, hits give low values 0.946 | S. cerevisiae deletion strains, locus YDL028C, strain MPS1, hits give low values 0.946 | [4] 0.925 | S. cerevisiae deletion strains, locus YDL108W, strain KIN28, hits give low values 0.942 | S. cerevisiae deletion strains, locus YDL132W, strain cdc53, hits give low values 0.919 | S. cerevisiae deletion strains, locus YDL214C, strain PRR2, hits give low values 0.857 | S. cerevisiae deletion strains, locus YDR052C, strain DBF4, hits give low values 0.953 | S. cerevisiae deletion strains, locus YDR054C, strain cdc34, hits give low values 0.918 | S. cerevisiae deletion strains, locus YDR226W, strain ADK1, hits give low values 0.937 | S. cerevisiae deletion strains, locus YDR477W, strain SNF1, hits give low values 0.882 | S. cerevisiae deletion strains, locus YER123W, strain YCK3, hits give low values 0.862 | S. cerevisiae deletion strains, locus YER133W, strain GLC7, hits give low values 0.842 | S. cerevisiae deletion strains, locus YFL009W, strain cdc4, hits give low values 0.923 | S. cerevisiae deletion strains, locus YFL029C, strain CAK1, hits give low values 0.931 | S. cerevisiae deletion strains, locus YFR003C, strain YPI1, hits give low values 0.944 | S. cerevisiae deletion strains, locus YFR019W, strain FAB1, hits give low values 0.907 | S. cerevisiae deletion strains, locus YFR028C, strain CDC14, hits give low values 0.917 | S. cerevisiae deletion strains, locus YGR040W, strain KSS1, hits give low values 0.884 | S. cerevisiae deletion strains, locus YGR052W, strain FMP48, hits give low values 0.861 | S. cerevisiae deletion strains, locus YGR092W, strain DBF2, hits give low values 0.852 | S. cerevisiae deletion strains, locus YHR079C, strain IRE1, hits give low values 0.78 | S. cerevisiae deletion strains, locus YHR082C, strain KSP1, hits give low values 0.906 | S. cerevisiae deletion strains, locus YHR205W, strain SCH9, hits give low values 0.81 | S. cerevisiae deletion strains, locus YIL147C, strain SLN1, hits give low values 0.94 | S. cerevisiae deletion strains, locus YJL095W, strain BCK1, hits give low values 0.774 | S. cerevisiae deletion strains, locus YJL128C, strain PBS2, hits give low values 0.839 | S. cerevisiae deletion strains, locus YJL157C, strain FAR1, hits give low values 0.883 | S. cerevisiae deletion strains, locus YJR016C, strain ILV3, hits give low values 0.939 | S. cerevisiae deletion strains, locus YJR066W, strain TOR1 (second series), hits give low values 0.892 | S. cerevisiae deletion strains, locus YJR066W, strain TOR1, hits give low values 0.898 | S. cerevisiae deletion strains, locus YKL048C, strain ELM1, hits give low values 0.913 | S. cerevisiae deletion strains, locus YKL067W, strain YNK1, hits give low values 0.891 | S. cerevisiae deletion strains, locus YKL101W, strain HSL1, hits give low values 0.875 | S. cerevisiae deletion strains, locus YKL193C, strain SDS22, hits give low values 0.935 | S. cerevisiae deletion strains, locus YKL203C, strain TOR2, hits give low values 0.948 | S. cerevisiae deletion strains, locus YLR133W, strain CKI1, hits give low values 0.911 | S. cerevisiae deletion strains, locus YLR403W, strain SFP1, hits give low values 0.865 | S. cerevisiae deletion strains, locus YML070W, strain DAK1, hits give low values 0.854 | S. cerevisiae deletion strains, locus YMR001C, strain CDC5, hits give low values 0.938 | S. cerevisiae deletion strains, locus YMR205C, strain PFK2 (second series), hits give low values 0.875 | S. cerevisiae deletion strains, locus YMR277W, strain FCP1, hits give low values 0.932 | S. cerevisiae deletion strains, locus YNL006W, strain LST8, hits give low values 0.916 | S. cerevisiae deletion strains, locus YNL020C, strain ARK1, hits give low values 0.893 | S. cerevisiae deletion strains, locus YNL161W, strain CBK1, hits give low values 0.93 | S. cerevisiae deletion strains, locus YNL183C, strain NPR1, hits give low values 0.934 | S. cerevisiae deletion strains, locus YNL207W, strain RIO2, hits give low values 0.937 | S. cerevisiae deletion strains, locus YNL222W, strain SSU72, hits give low values 0.927 | S. cerevisiae deletion strains, locus YNL307C, strain MCK1 (second series), hits give low values 0.91 | S. cerevisiae deletion strains, locus YOL078W, strain AVO1, hits give low values 0.926 | S. cerevisiae deletion strains, locus YOL136C, strain PFK27, hits give low values 0.864 | S. cerevisiae deletion strains, locus YOR061W, strain CKA2, hits give low values 0.884 | S. cerevisiae deletion strains, locus YOR119C, strain RIO1, hits give low values 0.949 | S. cerevisiae deletion strains, locus YOR231W, strain MKK1, hits give low values 0.87 | S. cerevisiae deletion strains, locus YOR329C, strain SCD5, hits give low values 0.933 | S. cerevisiae deletion strains, locus YPL031C, strain PHO85, hits give low values 0.88 | S. cerevisiae deletion strains, locus YPL153C, strain RAD53, hits give low values 0.895 | S. cerevisiae deletion strains, locus YPL204W, strain HRR25, hits give low values 0.869 | S. cerevisiae deletion strains, locus YPL209C, strain IPL1, hits give low values 0.943 | S. cerevisiae deletion strains, locus YPR025C, strain CCL1, hits give low values 0.93 | S. cerevisiae deletion strains, locus YPR106W, strain ISR1, hits give low values 0.918 | S. cerevisiae deletion strains, locus YPR111W, strain DBF20, hits give low values 0.909 | S. cerevisiae deletion strains, strain NNK1, hits give low values 0.891 | S. cerevisiae deletion strains, strain TSCII, hits give low values 0.93
